Vif inh: HIV Vif inhibition; HEK293T cells, Vif self-association by quenched fluorescence, imaging, 24 h; inhibition, % at 7.49 µM; 0.35% of 340,000 active; in the data active = inhibition above about 50%, passing the limit was not always enough
F508del corr: CFTR F508del correction in bronchial cells | CFBE cells, YFP halide quenching; stimulated with forskolin plus potentiator P3; % fluorescence drop versus neutral controls | activity (quench increase), % at 7.58 µM | 0.36% of 350,000 active;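 active = mean added fluorescence quench of at least 8% versus neutral control, with both replicates also reaching 8%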;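 note: cells transiently co-express mutant CFTR-F508del with the halide-sensitive YFP; corrector assay measuring rescue of mutant channel to the surface after 24 h compound exposure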
FGF22 binding: binders of recombinant human FGF22 by thermal shift; Q9HCT0; AID 651658; 1.5% of 340,000 active; activity (Tm shift, normalised), % at 9.99 µM; SYPRO orange fluorescence; percent of sucrose octasulfate shift, DMSO zero;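 active = mean Tm shift, scaled 0 neutral to 100 positive control, at about 1.3% or above, every replicate too, limit read from the data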
Target sequence (Q9HCT0 whole entry, looked up): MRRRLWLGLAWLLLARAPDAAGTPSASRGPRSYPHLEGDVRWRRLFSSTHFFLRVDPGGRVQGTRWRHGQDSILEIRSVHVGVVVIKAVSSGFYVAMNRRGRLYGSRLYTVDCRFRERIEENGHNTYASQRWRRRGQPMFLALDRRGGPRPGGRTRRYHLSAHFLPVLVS
Numbers without * were called inactive; ? = inconclusive; . = no result shown. Compounds with a hit are over-represented: about 1.7% of the library has one in this group of screens.

SMILES	Vif inh	F508del corr	FGF22 binding
O=C(Cc1ccncc1)NCC[C@@H]1CC[C@@H](NC(=O)Nc2ccc(F)cc2)[C@H](CO)O1	.	2	-1
C[C@H](CO)N1C[C@H](C)[C@H](CN(C)S(=O)(=O)c2cn(C)cn2)Oc2ccc(NC(=O)NC3CCCCC3)cc2CC1=O	.	-3	0
CC(=O)Cc1nsc(NC(=O)c2ccc(-c3cccc(Cl)c3)o2)n1	-15	-1	1.4*
C[C@@H]1CN([C@@H](C)CO)C(=O)c2cc(C#Cc3ccccc3F)cnc2O[C@H]1CN(C)S(=O)(=O)c1ccccc1	.	-2	0
COc1cccc(S(=O)(=O)Nc2ccc3c(c2)[C@@H]2C[C@@H](CC(=O)N[C@@H](C)c4ccccc4)O[C@@H](CO)[C@@H]2O3)c1	.	1	0
O=C(Nc1ccc2c(c1)OCO2)c1cccs1	5	.	.
O=C(NCC1CC1)[C@H]1[C@H](CO)[C@H]2Cn3c(ccc(C4=CCCCC4)c3=O)[C@H]2N1Cc1ccccc1F	.	0	.
Cc1cc(C(=O)Nc2cccc3c2O[C@@H](CN(C)S(=O)(=O)c2cn(C)cn2)[C@H](C)CN([C@H](C)CO)C3=O)n(C)n1	.	0	0
C/C=C/c1cnc2c(c1)C(=O)N([C@@H](C)CO)C[C@@H](C)[C@H](CN(C)C(=O)CN1CCOCC1)O2	.	-1	0
C[C@H](CO)N1C[C@H](C)[C@@H](CN(C)C(=O)c2ccccc2)Oc2ncc(C#CC3CC3)cc2C1=O	.	0	0
COc1ccc(-c2ccc3c(c2)c(-c2cccs2)c(-c2cc(OC)cc(OC)c2)n3C)cc1	0	-1	0
CCOC(=O)N1CCN(C(=O)C2CCN(C(=O)c3ccccc3C)CC2)CC1	6	-11	1.4*
COc1cc(C(=O)Nc2ccc3c(c2)Cc2ccccc2-3)cc(OC)c1OC	?	6	43*
C[C@H]1CCCCO[C@H](CN(C)S(=O)(=O)c2ccc(F)cc2)[C@@H](C)CN([C@@H](C)CO)C(=O)c2cc(NC(=O)CCC(F)(F)F)ccc2O1	.	0	.
CC(=O)Nc1cccc(NC(=O)c2ccc([N+](=O)[O-])cc2Cl)c1	?	.	0
Cc1ccc(N(CC(=O)NCc2ccc3c(c2)OCO3)C(=O)c2csnn2)cc1	10	1	0
CCCNC(=O)C(Cc1ccccc1)NC(=O)c1ccccc1 (configuration not stated)	-7	0	0
CCCc1c(C(=O)N/N=C(\C)c2ccc3c(c2)OCO3)nnn1-c1nonc1N	10	2	0
CN(C)CCNC(=O)c1cccc2[nH]c(-c3ccncc3)nc12	-6	-1	0
CN(CC(=O)NCCN1CCOCC1)S(=O)(=O)c1ccc(Cl)cc1	4	1	43*
COC(=O)CSc1nc(NCc2ccccc2)nc(N(C)C)n1	1	-2	43*
CCc1ccc(NC(=S)N(Cc2ccccc2)Cc2ccccn2)cc1	-2	1	44*
COc1ccc(C(=O)Nc2cc(OC)c(Cl)cc2OC)cc1	3	0	0
Cc1ccccc1OCc1nc(-c2cccnc2)no1	12	3	46*
COc1ccc(C(Nc2ccccn2)c2c(NC(=O)c3ccco3)sc(C)c2C)cc1OC (configuration not stated)	-10	3	44*
SMILES	Vif inh	F508del corr	FGF22 binding
C[C@@H]1CN([C@@H](C)CO)C(=O)c2cccc(NS(=O)(=O)c3ccc(F)cc3)c2O[C@@H]1CN(C)S(=O)(=O)c1ccc(Cl)cc1	.	2	0
CCc1cccc(NC(=O)CCS(=O)(=O)c2cc3c(cc2C)NC(=O)CO3)c1	134*	-1	0
CCN(CC)CCOCCOc1cc(C)c(Cl)c(C)c1	5	.	.
CCNC(=O)C[C@H]1CC[C@H]2[C@H](COc3ccc(NC(=O)C4CCOCC4)cc3C(=O)N2C)O1	.	-1	0
Cc1csc(Nc2ccccc2)[n+]1-c1ccccc1	-12	-2	43*
C[C@@H]1CN([C@H](C)CO)C(=O)c2cc(NC(=O)Cc3cn(C)c4ccccc34)ccc2O[C@H]1CN(C)S(=O)(=O)c1ccc(Cl)cc1	.	0	1
O=C(CCNC(=O)c1ccccc1)Nc1ccc(F)c(Cl)c1	1	1	44*
O=C(NCC(F)(F)F)[C@@H]1[C@@H](CO)[C@@H]2Cn3c(cccc3=O)[C@H]1N2CC1CCCC1	.	-1	.
O=C(CCN1CCOCC1)NNC(=S)NC(=O)c1ccccc1	69*	1	0
CO[C@@H]1CN(C)C(=O)c2cc(NC(=O)c3ccccc3F)ccc2OC[C@H](C)N(CC2CC2)C[C@@H]1C	.	2	1
CCN(CC)CCOCCn1c(C)ccc1C	-3	0	43*
N#Cc1c(-c2ccc3c(c2)OCO3)cc[nH]c1=O	1	.	.
C=C1CCN(c2ccc(C(=O)NCCC)cc2[N+](=O)[O-])CC1	-3	-1	0
CCNC(=O)C[C@H]1CC[C@H]2[C@H](COc3ccc(NC(=O)c4cscn4)cc3C(=O)N2C)O1	.	-1	0
C[C@@H]1CN([C@@H](C)CO)C(=O)Cc2cc(NC(=O)Nc3ccc(F)cc3)ccc2O[C@H]1CN(C)C(=O)Nc1ccc(C(F)(F)F)cc1	.	-2	1
COc1ccccc1-c1ccc2c(c1)O[C@H](CN(C)C(=O)c1cccnc1)[C@H](C)CN([C@H](C)CO)S2(=O)=O	.	-1	0
C[C@@H]1CN([C@H](C)CO)C(=O)c2cc(NS(=O)(=O)c3ccc(Cl)cc3)ccc2O[C@@H](C)CCCCO[C@H]1CN(C)C(=O)Nc1ccccc1	.	-1	0
CC(=O)N1CCc2c(sc(NC(=O)C3COc4ccccc4O3)c2C(N)=O)C1 (configuration not stated)	14	-2	0
CC(C)OC(=O)N(C)C[C@@H]1OCc2cn(nn2)CCCC(=O)N([C@H](C)CO)C[C@@H]1C	.	0	0
COc1ccc(-c2[nH]ncc2CN(C)CCN2CCOCC2)cc1F	1	-1	0
COc1ccc(C(=O)NC(=S)Nc2cc3oc4ccccc4c3cc2OC)cc1	-1	-2	44*
O=C1/C(=C/c2ccccn2)SC(=S)N1CCc1ccccc1	3	-3	1.6*
C/C(=N\NC(=O)c1cccnc1)c1cccc([N+](=O)[O-])c1	1	1	43*
OCCNC(=S)NC1CCCCC1	-3	.	.
O=C(O)C[C@H]1CC[C@@H](NC(=O)c2ccccc2F)[C@H](CO)O1	.	4	0
CC(C)NC(=O)N(C)C[C@H]1Oc2ncc(C#CC3CCCCC3)cc2C(=O)N([C@H](C)CO)C[C@H]1C	.	1	.
CC(C)CSc1nc2ccccc2n1CC(=O)O	12	-2	43*
CCOC(=O)c1c(NC(=O)/C=C/C(=O)O)sc(C)c1-c1ccc(C(C)(C)C)cc1	-15	-9	1.7*
CCOC(=O)N1CCN(C(=O)C2CCC(=O)N(CCCc3ccccc3)C2)CC1 (configuration not stated)	3	1	0

Screens (PubChem BioAssay)
